Measured values taken from the GenesisPotency data set.
Hit rate of the full screen: of about 290,000 compounds, about 3,000 (1%) were called active. Cut-off read from the data, not from the text of the source: active = inhibition mostly above about 36% (no sharp cut-off); inactive = mostly below about 34%. The entries come from a sample that favours actives as a whole.

Target: T1, Nucleotide-binding oligomerization domain-containing protein 1, Homo sapiens (UniProt Q9Y239)
T1 sequence (whole entry): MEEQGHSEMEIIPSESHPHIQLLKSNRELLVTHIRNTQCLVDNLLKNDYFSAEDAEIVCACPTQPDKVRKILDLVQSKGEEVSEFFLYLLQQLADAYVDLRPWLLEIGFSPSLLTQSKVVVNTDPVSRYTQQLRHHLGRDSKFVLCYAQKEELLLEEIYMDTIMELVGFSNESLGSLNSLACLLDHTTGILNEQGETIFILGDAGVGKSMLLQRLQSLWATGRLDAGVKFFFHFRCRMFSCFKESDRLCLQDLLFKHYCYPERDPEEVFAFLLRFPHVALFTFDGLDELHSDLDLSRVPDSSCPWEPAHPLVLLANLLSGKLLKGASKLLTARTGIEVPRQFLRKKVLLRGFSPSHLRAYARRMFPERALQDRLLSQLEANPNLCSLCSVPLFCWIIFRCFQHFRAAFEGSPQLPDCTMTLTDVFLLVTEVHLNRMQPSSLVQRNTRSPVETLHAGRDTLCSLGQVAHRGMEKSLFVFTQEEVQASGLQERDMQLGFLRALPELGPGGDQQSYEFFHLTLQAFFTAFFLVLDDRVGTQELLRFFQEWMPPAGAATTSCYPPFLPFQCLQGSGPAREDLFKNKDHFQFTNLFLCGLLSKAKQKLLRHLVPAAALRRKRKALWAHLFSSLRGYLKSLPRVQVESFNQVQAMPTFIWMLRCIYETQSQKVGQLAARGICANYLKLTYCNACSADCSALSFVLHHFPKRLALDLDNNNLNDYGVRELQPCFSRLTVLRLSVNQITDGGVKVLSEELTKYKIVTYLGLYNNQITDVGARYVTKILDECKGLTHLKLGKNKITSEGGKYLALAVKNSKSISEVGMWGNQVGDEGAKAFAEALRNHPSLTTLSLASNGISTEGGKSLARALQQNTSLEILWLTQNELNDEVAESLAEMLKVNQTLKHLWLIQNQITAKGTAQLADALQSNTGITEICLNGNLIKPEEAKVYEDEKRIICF
Assay: NOD1 signaling inhibitors, primary screen, cell-based, luminescence, uHTS (AID 1578)

outcome, active:
Cc1c(CCC(=O)O)c(=O)oc2cc(OCc3ccccc3Br)ccc12
O=C(Nc1ccccc1Cl)/C(Cl)=C(\Cl)S(=O)c1ccccc1 (stereo unspecified)
Cc1ccc(CS(=O)(=O)c2ncc(Cl)c(C(=O)Nc3nnc(C(C)C)s3)n2)cc1
NC(=S)N/N=C\c1c(OCc2ccccc2Cl)ccc2ccccc12
Cc1ccc(S(=O)(=O)Nc2cccc3cccnc23)c([N+](=O)[O-])c1
COc1ccccc1-c1cc(C(F)(F)F)nc(S(=O)(=O)CCCC(=O)Nc2cccnc2Cl)n1
COC(=O)C1CCCCN1C(=O)c1cc(COc2cccc3cnccc23)on1 (stereo unspecified)
O=[N+]([O-])c1ccc(NC(=S)NCc2ccc(F)cc2)cc1
O=c1c(Cl)c(Cl)cnn1Cc1nnc(-c2ccccc2Br)o1
Cc1ccc(C(=O)Sc2cccccc2=O)cc1
O=C(NC1CCCCC1)c1sc(=S)n2c1[nH]c(=O)c1ccccc12
COC(=O)c1sc(NC(=O)c2cc(-c3ccccc3)nc3ccccc23)c(C#N)c1C
O=C(Nc1nnc(-c2ccccc2Cl)o1)c1ccc(S(=O)(=O)N2CCCCCC2)cc1
O=c1oc2ccc(Br)cc2cc1S(=O)(=O)c1ccc(F)cc1
Cc1ccc(C)c(OCC(=O)Nc2nc3ccc([N+](=O)[O-])cc3s2)c1C
CCOC(=O)COc1ccc2ccccc2c1/C=C/[N+](=O)[O-]
N#CCCS(=O)(=O)c1nnnn1-c1ccccc1
Cc1cc(C)c(C(=O)/C=C/c2cccc3ccccc23)c(=O)[nH]1
O=C(Nc1nc(-c2cccs2)cs1)c1ccc(S(=O)(=O)N2CCCC2)cc1
CCCCCCc1cc2cc(S(=O)(=O)c3ccc(Cl)cc3)c(=O)oc2cc1O
Cc1ccc(-c2noc(CCCC(=O)NC3CCCCC3)n2)cc1
CC(C)(C)c1ccc(-c2noc(CCC(=O)Nc3cccnc3)n2)cc1
CSCc1nnc(NC(=O)c2ccc(S(=O)(=O)N(CC(C)C)CC(C)C)cc2)o1
CC(C)NC(=O)c1sc(=S)n2c1[nH]c(=O)c1ccc(C(=O)NCCc3ccc(Cl)cc3)cc12
Cn1c(SC2=CS(=O)(=O)c3ccccc32)nc2ccccc21
COc1ccc(-c2cn[nH]c2-c2ccc(O)cc2O)cc1
O=C(OCn1ncc(Br)c(Br)c1=O)c1ccc(F)cc1
Cc1c(C(=O)Nc2nonc2-c2ccc(F)cc2)oc2ccc(F)cc12
Cc1ccc(NC(=O)c2ccccc2NS(=O)(=O)c2ccc(Cl)s2)cc1
COc1cccc(N2CCN(c3ncnc4c3[nH]c3ccc(F)cc34)CC2C)c1 (stereo unspecified)
Cc1cc(NC(=O)c2cccs2)n(-c2nc3ccccc3[nH]2)n1
N=C1SCC(=O)N1c1ncc(Cc2ccc(F)cc2)s1
CCS(=O)(=O)c1ncc(Cl)c(C(=O)Nc2ccc(S(=O)(=O)N(C)c3ccccc3)cc2)n1
O=C(CCl)N(Cc1cc(=O)[nH]c2ccccc12)c1ccccc1
Cc1ccc(S(=O)(=O)Nc2cccc3ncccc23)s1
Br.CCCCCCCCCCn1ccc(=N)cc1
COC(=O)c1ccc2c(c1)C(C)(C)C(/C=C/c1ccc(O)cc1)=[N+]2C.[I-]
O=C(OCn1ncc(Br)c(Br)c1=O)c1c(F)cccc1F
O=[N+]([O-])c1cc(Cl)c(O)c2ncccc12
CC1=CC(C)(C)Nc2ccc(OC(=O)CN3C(=O)C4CCCCC4C3=O)cc21 (stereo unspecified)
Cc1ccc(NC(=O)Nc2nnc(-c3ccncc3)s2)cc1C
O=C(/C=C/c1ccc([N+](=O)[O-])s1)N1CCCCC1
Cc1cc(-c2ccc(C)c(S(=O)(=O)N3CCN(c4ccc(F)cc4)CC3)c2)on1
N#Cc1c2ccc(O)cc2n2ccccc12
O=[N+]([O-])c1ccc(O)c(-c2cc(C(F)(F)F)nc(-c3ccccc3)n2)c1
Cc1ccc(N(Cc2cc(=O)[nH]c3ccccc23)C(=O)CCl)cc1
C/C(=N\Nc1ncnc2sc(C)c(C)c12)c1ccccn1
CC(=O)c1c(O)c(C)c(O)c2c1OC1=CC(=O)C(C(C)=O)C(=O)[C@@]12C (stereo partly specified)
O=C(N/N=C/c1ccccn1)c1sc2ccccc2c1Cl
NC(=O)c1sc2nc3c(c(-c4cccs4)c2c1N)CCCCC3
CCCCCCCC[n+]1cccc2c3ccccc3ccc21.[I-]
O=C(CCl)N1N=C(c2ccco2)CC1c1ccco1 (stereo unspecified)
COc1ccc(-n2c(C)c(C(C)=O)c3cc(O)ccc32)cc1
CC1Cc2ccccc2N1C(=S)NC(=O)c1cccc(Br)c1 (stereo unspecified)
O=C(Nc1ccc(Oc2ccccc2)cc1)C1CCN(c2c3c(nc4ncnn24)CCC3)CC1
Cc1sc2nc(CSc3ccccc3)nc(N3CCC(C(N)=O)CC3)c2c1C
O=C(c1cnc(N2CCN(c3ccccn3)CC2)c2ccccc12)N1CCN(c2cccc(Cl)c2)CC1
O=C(OCn1ncc(Cl)c(Cl)c1=O)c1ccccc1Cl
CS(=O)(=O)Nc1ccccc1C(=O)Nc1cc(Cl)cc(Cl)c1
c1ccc(C2=Nn3c(nnc3-c3ccncc3)SC2)cc1
COc1ccccc1-c1nnc(Nc2nc3c(OC)cccc3s2)o1
c1csc(CCNc2ncnc3sc4c(c23)CCC4)c1
COc1ccc(-c2nn(-c3ccccc3)cc2/C=N/NC(=O)c2ccc(Br)o2)cc1
O=C(c1ccccc1)c1nn(-c2ccc(Cl)cc2)c(=O)cc1C(F)(F)F
Cc1ccc(Sc2c(C=O)c3ccccc3n2C)cc1
C/C(=N\NC(=O)Cc1ccc(Cl)cc1)c1ccccn1
COc1ccccc1NS(=O)(=O)c1cccc(-n2c(O)c(C=Nc3ccccc3C(=O)O)c3ccccc3c2=O)c1
CC(C)(C)OC(=O)NCCc1nnc(S(=O)(=O)Cc2ccc(Cl)cc2Cl)o1
N#C/C(=C(/O)COC(=O)CSc1ccc2ccccc2c1)c1nc2ccccc2[nH]1
Cc1sc2nc(SCc3ccc(C(=O)O)cc3)n(Cc3ccco3)c(=O)c2c1C
Cn1c(=O)c(C#N)c(-c2ccc(F)cc2)c2cc(C(=O)c3cc(Cl)cc(Cl)c3O)cnc21
Br.CCCCCCCCCn1ccc(=N)cc1
COc1ccccc1OCC(=O)OC/C(O)=C(\C#N)c1nc2ccccc2[nH]1
COc1ccc(OC)c(/C=C/c2ccc3cccc(O)c3n2)c1
COC(=O)c1ccc(Nc2c([N+](=O)[O-])c(=O)oc3ccccc23)cc1
Clc1ccc(-c2csc3ncnc(NCCN4CCOCC4)c23)cc1
Cc1cc(C(=O)CCl)c(C)n1CCc1ccc(F)cc1
Cn1cnnc1Sc1ccc(/C=C/C(=O)c2ccc(O)cc2)cc1[N+](=O)[O-]
OCCCNc1nccc(-c2cc(Nc3cccc(Cl)c3)ncn2)n1
CCOc1cccc(-c2c(C(=O)N/N=C(\C)c3ccccn3)nnn2-c2nonc2N)c1
N#C/C(=C\c1ccc(O)c([N+](=O)[O-])c1)c1nc2ccccc2s1
Nc1ncc([N+](=O)[O-])c(N2CCCCCC2)n1
CCOC(=O)c1sc(NC(=O)CSc2nc3c(cc2C#N)CCCCCC3)c(C#N)c1C
Cc1ccc(N(C(=O)CCl)C(C(=O)NC2CCCCC2)c2cccnc2)cc1C (stereo unspecified)
Cc1ccc(Cl)c(NC(=O)COC(=O)c2ccccc2C(=O)c2ccc(Cl)c([N+](=O)[O-])c2)c1Cl
O=C(CCl)c1cc2c3c(c1)CC(=O)N3CCC2
CCc1ccc(CN(C)C(=O)c2cc(COc3cccc4cnccc34)on2)cc1
CCOC(=O)c1cccc2c1-c1ccccc1/C2=N/O
CCCC1/C(=N/O)CC(c2ccccc2)NC1c1ccccc1 (stereo unspecified)
O=C(COc1ccc(Br)cc1)Nc1ccc(Cc2ccncc2)cc1
CCCc1nnc(NC(=O)c2nc(S(=O)(=O)Cc3cccc(C)c3)ncc2Cl)s1
COc1ccc(NC(=O)/C(Cl)=C(/Cl)S(=O)Cc2ccc(C)cc2)cn1 (stereo unspecified)
COc1ccc2cc3c(N)nn(C(=O)c4ccccc4[N+](=O)[O-])c3nc2c1
O=C(Nc1ccccc1C(=O)O)c1cc(S(=O)(=O)N2CCCCC2)c(Cl)cc1Cl
CCN(CC)S(=O)(=O)c1cccc(-n2c(O)c(C=Nc3ccccc3C(=O)O)c3ccccc3c2=O)c1
Cc1ccc(NC(=O)C2CCCN(c3ncnc4c3nc3n4CCCCC3)C2)nc1 (stereo unspecified)
Cc1[nH]c(=O)c(C(=O)/C=C/c2ccccc2F)c2c1CCCC2
O=C(c1nnsc1S(=O)(=O)c1ccc(Cl)cc1)N1CCOCC1
C#Cc1ccc([C@@H]2C=C(C(=O)N3CCN(Cc4ccccc4)CC3)O[C@H](OCCCCO)C2)cc1
COc1ccc(-c2csc3ncnc(NCCO)c23)cc1
O=C(N/N=C/c1ccccn1)c1ccc(Cl)c(Cl)c1
Cc1ccc(-c2csc(N3CCC(NS(=O)(=O)c4ccc5c(c4)OCCO5)CC3)n2)cc1
COc1cc(F)ccc1CN1CCC(C(=O)Nc2ccc(Oc3ccccc3)nc2)CC1
Cn1c(=O)[nH]c(=O)c2c1nc([N+](=O)[O-])n2Cc1ccccc1
O=c1c(C(c2ccccc2)c2c(O)sc3ccccc3c2=O)c(O)sc2ccccc12
O=[N+]([O-])c1cc(S(=O)(=O)Nc2cccc(C(F)(F)F)c2)ccc1-n1nnc2ccccc21
CC1=C(C(=O)NC2CCCc3c2cnn3-c2ccc(F)cc2F)OCCO1 (stereo unspecified)
O=c1c2c(nc3c(-c4ccc(Cl)cc4)c[nH]n13)CCCC2
CCOC(=O)c1c(NC(=S)NCCc2ccccc2)sc2c1CC(C(C)C)OC2 (stereo unspecified)
CCCOc1cccc(-c2cc(C(=O)N/N=C/c3ccccn3)c3ccccc3n2)c1
COc1ccc(NC(=O)/C(Cl)=C(/Cl)S(=O)(=O)Cc2ccc(C)cc2)cn1
